Reference: PubChem BioAssay (NCI)
Where “and” joins values, the source holds several entries; their conditions need not be identical. Identical values can stand only once. This is part of a sample that, as a whole, favours compounds with a hit. Of some 83,000 tested, about 20% had one in any assay.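 The test compound was applied at a single concentration to cells in 96-well plates for 48 hours, and percent growth was recorded.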 Calls of active or inactive are those of the source. The calls were made as follows: active = growth percent below 10; inactive = the rest.

What was measured:
Experiment in all cases: NCI-60 one-dose screen, 48 h (100 = growth as untreated, 0 = no growth, -100 = all killed)
Conditions in all cases: 10 µM unless noted
SK-MEL-2 melanoma = test system: SK-MEL-2 melanoma
EKVX NSCLC = test system: EKVX NSCLC
SN12C renal = test system: SN12C renal
UO-31 renal = test system: UO-31 renal
TK-10 renal = test system: TK-10 renal
ACHN renal = test system: ACHN renal
CAKI-1 renal = test system: CAKI-1 renal
A498 renal = test system: A498 renal
CCRF-CEM leukemia = test system: CCRF-CEM leukemia
MOLT-4 leukemia = test system: MOLT-4 leukemia
RPMI-8226 leukemia = test system: RPMI-8226 leukemia
OVCAR-8 ovarian = test system: OVCAR-8 ovarian
OVCAR-5 ovarian = test system: OVCAR-5 ovarian
OVCAR-4 ovarian = test system: OVCAR-4 ovarian
SK-OV-3 ovarian = test system: SK-OV-3 ovarian
IGROV1 ovarian = test system: IGROV1 ovarian
OVCAR-3 ovarian = test system: OVCAR-3 ovarian
HS 578T breast = test system: HS 578T breast
NCI/ADR-RES ovarian = test system: NCI/ADR-RES ovarian
SR leukemia = test system: SR leukemia

COc1ccc(-c2ncnc3c2ncn3C/C=C/CCl)cc1
growth (SK-MEL-2 melanoma): 68.6% (inactive) and 59.2% (inactive)
growth (EKVX NSCLC): 108% (inactive) and 106% (inactive)
growth (SN12C renal): 83.6% (inactive) and 79.6% (inactive)
growth (UO-31 renal): 60.3% (inactive) and 85.8% (inactive)
growth (TK-10 renal): 86.3% (inactive) and 95.3% (inactive)
growth (ACHN renal): 59.4% (inactive) and 79.3% (inactive)
growth (CAKI-1 renal): 70.8% (inactive) and 90.8% (inactive)
growth (A498 renal): 68.4% (inactive) and 85.6% (inactive)
growth (CCRF-CEM leukemia): 63.2% (inactive) and 56.7% (inactive)
growth (MOLT-4 leukemia): 48.9% (inactive)
growth (RPMI-8226 leukemia): 52.1% (inactive) and 67.4% (inactive)
growth (OVCAR-8 ovarian): 67.2% (inactive) and 69.5% (inactive)
growth (OVCAR-5 ovarian): 114% (inactive) and 105% (inactive)
growth (OVCAR-4 ovarian): 53.3% (inactive) and 56.7% (inactive)
growth (SK-OV-3 ovarian): 111% (inactive) and 109% (inactive)
growth (IGROV1 ovarian): 93.8% (inactive) and 82.9% (inactive)
growth (OVCAR-3 ovarian): 77.6% (inactive) and 99% (inactive)
growth (HS 578T breast): 131% (inactive) and 111% (inactive)
growth (NCI/ADR-RES ovarian): 76.9% (inactive) and 86.3% (inactive)

CCOc1ccc2cc(-c3nn(CC4CCNCC4)c4ncnc(N)c34)ccc2c1
growth (SK-MEL-2 melanoma): 108% (inactive)
growth (EKVX NSCLC): 101% (inactive) and 55.6% (inactive)
growth (SN12C renal): 82.9% (inactive) and 28.9% (inactive)
growth (UO-31 renal): 68.8% (inactive) and 45.7% (inactive)
growth (TK-10 renal): 77.1% (inactive) and 80.5% (inactive)
growth (ACHN renal): 102% (inactive) and 49.5% (inactive)
growth (CAKI-1 renal): 95.4% (inactive) and 81.9% (inactive)
growth (A498 renal): 73% (inactive) and 37% (inactive)
growth (CCRF-CEM leukemia): 88.4% (inactive) and 9.5% (active)
growth (MOLT-4 leukemia): 66.1% (inactive) and -12.1% (active)
growth (SR leukemia): 59.3% (inactive) and -25.2% (active)
growth (RPMI-8226 leukemia): 90.6% (inactive) and -13.2% (active)
growth (OVCAR-8 ovarian): 92.1% (inactive) and 58.5% (inactive)
growth (OVCAR-5 ovarian): 92% (inactive) and 70.5% (inactive)
growth (OVCAR-4 ovarian): 55.8% (inactive) and 42.7% (inactive)
growth (IGROV1 ovarian): 92.7% (inactive) and 47.8% (inactive)
growth (OVCAR-3 ovarian): 101% (inactive) and 74.7% (inactive)
growth (HS 578T breast): 83.8% (inactive) and 22.1% (inactive)
growth (NCI/ADR-RES ovarian): 99.5% (inactive) and 93.5% (inactive)

O=C1c2ccccc2C(=O)N1/N=C/c1ccc2c(c1)OCO2
growth (SK-MEL-2 melanoma): 95.1% (inactive)
growth (EKVX NSCLC): 116% (inactive)
growth (SN12C renal): 86.3% (inactive)
growth (UO-31 renal): 81.2% (inactive)
growth (TK-10 renal): 102% (inactive)
growth (ACHN renal): 94.2% (inactive)
growth (CAKI-1 renal): 110% (inactive)
growth (A498 renal): 81.4% (inactive)
growth (CCRF-CEM leukemia): 93.1% (inactive)
growth (MOLT-4 leukemia): 86.3% (inactive)
growth (SR leukemia): 82% (inactive)
growth (RPMI-8226 leukemia): 88.5% (inactive)
growth (OVCAR-8 ovarian): 100% (inactive)
growth (OVCAR-5 ovarian): 93.1% (inactive)
growth (OVCAR-4 ovarian): 113% (inactive)
growth (IGROV1 ovarian): 101% (inactive)
growth (OVCAR-3 ovarian): 108% (inactive)
growth (HS 578T breast): 78.7% (inactive)
growth (NCI/ADR-RES ovarian): 110% (inactive)

CC1(c2ccc3ccccc3c2)CCC(=O)O1 (centres undefined)
growth (SK-MEL-2 melanoma): 86.6% (inactive)
growth (EKVX NSCLC): 111% (inactive)
growth (SN12C renal): 102% (inactive)
growth (UO-31 renal): 81.1% (inactive)
growth (TK-10 renal): 93.5% (inactive)
growth (ACHN renal): 101% (inactive)
growth (CAKI-1 renal): 100% (inactive)
growth (A498 renal): 113% (inactive)
growth (CCRF-CEM leukemia): 105% (inactive)
growth (MOLT-4 leukemia): 95.2% (inactive)
growth (RPMI-8226 leukemia): 109% (inactive)
growth (OVCAR-8 ovarian): 101% (inactive)
growth (OVCAR-5 ovarian): 102% (inactive)
growth (OVCAR-4 ovarian): 110% (inactive)
growth (SK-OV-3 ovarian): 95.3% (inactive)
growth (IGROV1 ovarian): 102% (inactive)
growth (OVCAR-3 ovarian): 105% (inactive)
growth (HS 578T breast): 125% (inactive)
growth (NCI/ADR-RES ovarian): 105% (inactive)

COC(=O)c1nc(N)nc(C(=O)OC)c1C(=O)c1ccc(OC)cc1
growth (SK-MEL-2 melanoma): 108% (inactive) and 77.3% (inactive)
growth (EKVX NSCLC): 101% (inactive) and 59.3% (inactive)
growth (SN12C renal): 113% (inactive) and 78.5% (inactive)
growth (UO-31 renal): 89.6% (inactive) and 66.3% (inactive)
growth (TK-10 renal): 105% (inactive) and 92.8% (inactive)
growth (ACHN renal): 104% (inactive) and 52.9% (inactive)
growth (CAKI-1 renal): 94.8% (inactive) and 73.6% (inactive)
growth (A498 renal): 133% (inactive) and 141% (inactive)
growth (CCRF-CEM leukemia): 104% (inactive) and 39.7% (inactive)
growth (MOLT-4 leukemia): 136% (inactive) and 12.8% (inactive)
growth (RPMI-8226 leukemia): 107% (inactive) and 32.6% (inactive)
growth (OVCAR-8 ovarian): 105% (inactive) and 55.1% (inactive)
growth (OVCAR-5 ovarian): 121% (inactive) and 87.5% (inactive)
growth (OVCAR-4 ovarian): 105% (inactive) and 37.6% (inactive)
growth (SK-OV-3 ovarian): 106% (inactive) and 83.3% (inactive)
growth (IGROV1 ovarian): 106% (inactive) and 66.6% (inactive)
growth (OVCAR-3 ovarian): 117% (inactive) and 70.1% (inactive)
growth (HS 578T breast): 105% (inactive) and 81.2% (inactive)
growth (NCI/ADR-RES ovarian): 105% (inactive) and 37.4% (inactive)

NS(=O)(=O)c1cc2c(cc1Cl)NC(C(Cl)Cl)NS2(=O)=O (centres undefined)
growth (SK-MEL-2 melanoma): 104% (inactive) and 135% (inactive)
growth (EKVX NSCLC): 89.3% (inactive) and 110% (inactive)
growth (SN12C renal): 93.2% (inactive) and 103% (inactive)
growth (UO-31 renal): 90.7% (inactive) and 87.4% (inactive)
growth (TK-10 renal): 98.5% (inactive) and 121% (inactive)
growth (ACHN renal): 96.7% (inactive) and 92.4% (inactive)
growth (CAKI-1 renal): 98.8% (inactive) and 95.4% (inactive)
growth (A498 renal): 97.6% (inactive) and 96.2% (inactive)
growth (CCRF-CEM leukemia): 89.2% (inactive) and 92.5% (inactive)
growth (MOLT-4 leukemia): 95.1% (inactive) and 92.4% (inactive)
growth (RPMI-8226 leukemia): 96.7% (inactive) and 100% (inactive)
growth (OVCAR-8 ovarian): 99.2% (inactive) and 95.3% (inactive)
growth (OVCAR-5 ovarian): 96.6% (inactive)
growth (OVCAR-4 ovarian): 97.4% (inactive) and 114% (inactive)
growth (SK-OV-3 ovarian): 106% (inactive) and 114% (inactive)
growth (IGROV1 ovarian): 101% (inactive) and 109% (inactive)
growth (OVCAR-3 ovarian): 119% (inactive) and 126% (inactive)
growth (NCI/ADR-RES ovarian): 101% (inactive) and 108% (inactive)

Cn1c(SSc2ccc(-c3cccnc3)n2C)ccc1-c1cccnc1
growth (SK-MEL-2 melanoma): 106% (inactive) and 107% (inactive)
growth (EKVX NSCLC): 94.8% (inactive) and 99.5% (inactive)
growth (SN12C renal): 100% (inactive) and 114% (inactive)
growth (UO-31 renal): 95.8% (inactive) and 104% (inactive)
growth (TK-10 renal): 117% (inactive) and 102% (inactive)
growth (ACHN renal): 119% (inactive) and 108% (inactive)
growth (CAKI-1 renal): 94.3% (inactive) and 103% (inactive)
growth (A498 renal): 82.2% (inactive) and 95.7% (inactive)
growth (CCRF-CEM leukemia): 45.2% (inactive) and 68.6% (inactive)
growth (MOLT-4 leukemia): 80.2% (inactive) and 17.5% (inactive)
growth (RPMI-8226 leukemia): 96.5% (inactive) and 92.1% (inactive)
growth (OVCAR-8 ovarian): 97.4% (inactive) and 103% (inactive)
growth (OVCAR-5 ovarian): 141% (inactive) and 115% (inactive)
growth (OVCAR-4 ovarian): 80.3% (inactive) and 101% (inactive)
growth (SK-OV-3 ovarian): 131% (inactive) and 120% (inactive)
growth (IGROV1 ovarian): 103% (inactive) and 88.1% (inactive)
growth (OVCAR-3 ovarian): 98.9% (inactive) and 102% (inactive)
growth (HS 578T breast): 104% (inactive)
growth (NCI/ADR-RES ovarian): 103% (inactive) and 101% (inactive)

CN(C)c1ccc(C(Cc2ccc3ccccc3n2)Cc2ccc3ccccc3n2)cc1
growth (SK-MEL-2 melanoma): 70% (inactive) and 88.5% (inactive)
growth (EKVX NSCLC): 49.2% (inactive) and 72.9% (inactive)
growth (SN12C renal): 48.7% (inactive) and 81.6% (inactive)
growth (UO-31 renal): 2.9% (active) and 56.3% (inactive)
growth (TK-10 renal): 74.1% (inactive) and 121% (inactive)
growth (ACHN renal): 50.5% (inactive) and 89.6% (inactive)
growth (CAKI-1 renal): 26.1% (inactive) and 74.9% (inactive)
growth (A498 renal): 33.7% (inactive) and 59.3% (inactive)
growth (CCRF-CEM leukemia): 41.7% (inactive) and 67.4% (inactive)
growth (MOLT-4 leukemia): 11.4% (inactive) and 74.6% (inactive)
growth (SR leukemia): 39.5% (inactive) and 71% (inactive)
growth (RPMI-8226 leukemia): 25.4% (inactive) and 51.4% (inactive)
growth (OVCAR-8 ovarian): 46.5% (inactive) and 91.9% (inactive)
growth (OVCAR-5 ovarian): 58.7% (inactive) and 88.9% (inactive)
growth (OVCAR-4 ovarian): 45.5% (inactive) and 79.8% (inactive)
growth (IGROV1 ovarian): 36% (inactive) and 90.3% (inactive)
growth (OVCAR-3 ovarian): 55.2% (inactive) and 79.8% (inactive)
growth (NCI/ADR-RES ovarian): 37.5% (inactive) and 76.3% (inactive)

CCOc1ccc2nc3cc(N)ccc3c(N)c2c1
growth (SK-MEL-2 melanoma): 20% (inactive) and 24.6% (inactive)
growth (EKVX NSCLC): 57.3% (inactive) and 80% (inactive)
growth (SN12C renal): 18.5% (inactive)
growth (UO-31 renal): 74.9% (inactive) and 63% (inactive)
growth (TK-10 renal): 117% (inactive) and 122% (inactive)
growth (ACHN renal): 90% (inactive) and 83.7% (inactive)
growth (CAKI-1 renal): 100% (inactive) and 108% (inactive)
growth (A498 renal): 71% (inactive) and 79.9% (inactive)
growth (CCRF-CEM leukemia): 68.5% (inactive) and 54.2% (inactive)
growth (MOLT-4 leukemia): 34.9% (inactive) and 25.3% (inactive)
growth (RPMI-8226 leukemia): 113% (inactive) and 86.4% (inactive)
growth (OVCAR-8 ovarian): 28.9% (inactive) and 29.6% (inactive)
growth (OVCAR-5 ovarian): 94.1% (inactive) and 99.6% (inactive)
growth (OVCAR-4 ovarian): 56.6% (inactive) and 49.2% (inactive)
growth (SK-OV-3 ovarian): 61% (inactive) and 76.5% (inactive)
growth (IGROV1 ovarian): 69.9% (inactive) and 99.4% (inactive)
growth (OVCAR-3 ovarian): 35.3% (inactive) and 22.8% (inactive)
growth (HS 578T breast): 28.8% (inactive)
growth (NCI/ADR-RES ovarian): 88.4% (inactive) and 71.8% (inactive)
